# Assay outcomes: PubChem BioAssay, National Center for Advancing Translational Sciences (NCATS)
# Hits are enriched below; roughly 1.1% of the tested compounds scored in any of these assays.
# RGS4 inh: Inhibitors of Regulator of G Protein Signaling (RGS) 4: qHTS | Transcreener GDP fluorescence polarization, RGS4-accelerated GTP hydrolysis | Regulator of G-protein signaling 4 (Homo sapiens), P49798 | 390,000 tested, 0.039% active | Potency, µM (series often up to 114 µM), without a hit: top-dose activity change, negative = inhibition, usual class: inhibitors; further: potency means the concentration at half of the fitted maximal effect; on the % scale 0 is the no-effect control and ±100 the full control effect; nearly all actives have a fitted effect of over 75% in size
# Target sequence (P49798 whole entry, looked up): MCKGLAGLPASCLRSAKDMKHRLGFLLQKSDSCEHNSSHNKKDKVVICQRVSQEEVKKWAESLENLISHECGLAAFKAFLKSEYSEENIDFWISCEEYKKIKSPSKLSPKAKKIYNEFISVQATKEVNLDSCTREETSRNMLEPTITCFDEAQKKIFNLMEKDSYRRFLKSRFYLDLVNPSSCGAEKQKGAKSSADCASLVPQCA
#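 MLSMR compounds (23 nl, pin-transferred) preincubated 10 min at room temperature with a 500nM (2x) first reagent, then RGS4 at 900nM (2x) plus Transcreener GDP mix added; fluorescence polarization (620/688 nm) read before and after 90 min at 30 °C.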
# PTHR1 ag: qHTS for PTHR1 Agonists: Primary Screen; Parathyroid hormone/parathyroid hormone-related peptide receptor (Homo sapiens), Q03431; 410,000 tested, 0.075% active; Potency, µM (titrated, usually from 115 µM), for the others: at the top dose activation, actives largely listed as activators; HEK293 GP2 PTHR1 cells, GloSensor cAMP luminescence, 1 h; AID 743266, 2014; further: potency means the concentration at half of the fitted maximal effect; nearly all actives have a fitted effect of over 55% in size
# Target sequence (Q03431 whole entry, looked up): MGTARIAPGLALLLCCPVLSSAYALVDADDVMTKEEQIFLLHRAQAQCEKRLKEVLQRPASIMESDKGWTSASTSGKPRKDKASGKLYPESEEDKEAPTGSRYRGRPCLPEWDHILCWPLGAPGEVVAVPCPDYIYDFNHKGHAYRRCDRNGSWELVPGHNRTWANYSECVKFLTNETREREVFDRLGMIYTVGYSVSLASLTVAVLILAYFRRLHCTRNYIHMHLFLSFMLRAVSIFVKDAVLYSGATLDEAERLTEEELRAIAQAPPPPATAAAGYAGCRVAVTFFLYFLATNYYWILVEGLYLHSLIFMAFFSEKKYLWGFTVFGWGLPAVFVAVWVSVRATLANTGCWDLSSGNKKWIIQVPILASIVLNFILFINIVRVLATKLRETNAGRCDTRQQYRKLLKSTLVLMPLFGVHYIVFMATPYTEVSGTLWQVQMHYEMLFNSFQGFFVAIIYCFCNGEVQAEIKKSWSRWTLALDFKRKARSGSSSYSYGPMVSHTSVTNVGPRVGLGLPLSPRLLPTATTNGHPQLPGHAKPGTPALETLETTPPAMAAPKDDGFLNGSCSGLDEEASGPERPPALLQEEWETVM
#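 HEK-293-derived GP2 cells expressing PTHR1 and a GloSensor cAMP reporter, 3,000/well, plated overnight, given luciferin plus IBMX (each 0.5 mM as added) for 1 h at 37 °C, then compound for 1 h at 37 °C. Luminescence was read after 15 min at room temperature.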
# p53 reactivation: qHTS assay for re-activators of p53 using a Luc reporter; 320,000 tested, 0.063% active; Potency, µM (doses to about 92.2 µM), inactives show at the highest dose activity change, positive = activation, usual class: activators; H1299 p53-A138V BP100-luciferase reporter, luminescence, 24 h; further: potency means the concentration at half of the fitted maximal effect; % of control where 0% means no effect; nearly all actives have a fitted effect of over 45% in size
#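 p53-null H1299 cells stably carrying temperature-sensitive p53-A138V and a BP100-luciferase reporter were pinned with compounds (4-point, 1:5 series) and held 24 hrs at 37 deg C. Luminescence was read 10 min after detection reagent.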
# BRCA1 expr up: qHTS Assay to Identify Small Molecule Activators of BRCA1 Expression; MCF7-BRCA1-FFLuc reporter, luminescence, 48 h; response scale: scaled: vehicle 0%, 10 µM genistein 100%; Potency, µM (series often up to 46.1 µM), inactives show at the highest dose activation, actives largely listed as activators; 380,000 tested, 1.1% active; AID 624202, 2012; further: potency means the concentration at half of the fitted maximal effect; nearly all actives have a fitted effect of over 80% in size
#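 Activators of BRCA1 expression were detected as increased firefly luciferase luminescence in engineered MCF7 cells after 48 h compound incubation. Signals were scaled to genistein 10 microM as full activation.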
# LDHA block: qHTS assay for inhibitors of human lactate dehydrogenase | purified LDHA, NADH/diaphorase-resazurin fluorescence; active compounds read low | activity change, % (values are at about 110 or 230 µM) | 480,000 tested, 0.15% active | AID 1347041, 2019; in the data active means activity change below about -30%; inconclusive means mostly about -25% to -30%;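 further: plate controls were DMSO wells for no effect and wells without enzyme for full effect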
#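 Human LDH5 at 2 nM final in Tris HCl pH 7.4 with 0.06 mM NADH and 0.2 mM pyruvate, reacted 5 minutes at room temperature. Remaining NADH coupled via diaphorase/resazurin; resorufin fluorescence read at 0 and 20 minutes, normalized to enzyme-free and DMSO wells.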
# * marks the source's active call; other numbers are inactive results; i = inactive; ? = inconclusive; · = not tested or not shown; ! = a repeat was not active; [ ] = dose if it differs, or a comment. Unless noted, the call rests on the fitted dose curve; in most records, active means well fitted curve in the direction sought with a large enough effect; inconclusive means small, poorly fitted or top-dose-only effect, or another doubt; inactive means no such curve, though single readings can be large; an effect the other way counts as inactive or inconclusive.
SMILES,RGS4 inh,PTHR1 ag,p53 reactivation,BRCA1 expr up,LDHA block
C(=N\NC1=Nc2cccc3cccc1c23)/c1ccccc1,8.0%,-22.9%,50.1µM*,-16.2%,10.2
Cc1nc(SCC(=O)Nc2ccc(OCc3ccccc3)cc2)n[nH]1,-1.8%,-51.5%,5.2%,73.3%,-0.9
O=C(COc1ccc(Cl)cc1Cl)NC(=O)NC1CCCC1,12.2%,-20.6%,?,3.98µM*,-9.7
O=C(Nc1ccc(Nc2ccccc2)cc1)c1ccccc1,-52.3%,-97.0%,·,3.55µM*,1.4
Cc1ccc(NC(NC(=O)c2ccco2)C(=O)c2ccccc2)cc1 (configuration not stated),·,·,·,·,8.1
COc1ccc2c(COC(=O)c3ccc4ccccc4c3O)cc(=O)oc2c1,·,·,·,·,1.0
Fc1ccc(COc2ccc(-c3nnco3)cc2)c(Br)c1,·,·,·,·,-22.2
O=C(O)c1ccc(/C=N/N2CCN(c3ccccc3)CC2)cc1,15.1%,-13.0%,44.4%,4.47µM*,-1.3
CC(C)(C)OC(=O)N/N=C/c1ccc(Br)cc1,-34.2%,-15.8%,?,3.55µM*,-4.5
Cc1cc(C)n(CC(O)COc2ccc(Cl)cc2Cl)n1 (configuration not stated),-10.4%[56.9 µM],-23.6%,15.8%,11.2µM*,-0.6
Cc1occc1C(=O)N/N=C/c1cccs1,-4.0%,-16.7%[57.5 µM],19.9%,12.6µM*,-8.1
CSc1ccccc1NC(=O)CNCCCN1CCOCC1,-28.9%,-24.0%,-4.2%,-8.6%,-36.2*
CC(C)(C)c1ccc(S(=O)(=O)/C=C/C#N)cc1,2.12µM*,·,·,-62.7%,2.9
Oc1ccc(/C=C/c2cc(O)cc(O)c2)cc1,?,-45.4%,?,12.6µM*,-0.4
CCOC(=O)c1sc(NC(=O)c2cccc(S(=O)(=O)N3CCOCC3)c2)cc1C,·,·,·,·,-1.6
COc1ccc(Nc2nc(-c3ccc(OC)cc3)c(C)s2)cc1,·,·,·,·,-6.7
Cc1ccc(-c2noc(CN3CCOCC3)n2)cc1,-3.7%,-15.7%[57.5 µM],8.6%,?,-2.1
Cc1cc(C)c2nc(-c3ccc(Cl)s3)cc(C(=O)O)c2c1,·,·,·,·,-0.4
COCCn1c(C)cc(C(=O)COC(=O)c2ccc(NC(=O)CC#N)cc2)c1C,?,-28.0%,?,2.82µM*,-8.7
CC(C)(C)OC(=O)N/N=C/c1ccc(Cl)c(Cl)c1,·,·,·,·,4.6
CCOc1ccc(-c2ccc(SCc3ccccn3)nn2)cc1,-0.1%,-18.8%,9.5%,4.47µM*,-1.0
Cc1ccccc1C(=O)Oc1ccc2c(=O)c(-c3ccccc3)coc2c1,·,·,·,·,-10.3
O=C(Nc1ccc2c(c1)C(=O)NC2=O)c1ccccc1,2.8%,-3.6%,7.5%,-15.1%,1.6
O=C(CSc1nnc2ccccn12)N1CCc2ccccc21,13.1%,-31.8%,?,2.82µM*,-9.6
Cn1ccsc1=NC(=O)c1cccc(OC(F)F)c1,-5.7%[56.9 µM],-18.5%,28.5%,8.91µM*,-1.7
SMILES,RGS4 inh,PTHR1 ag,p53 reactivation,BRCA1 expr up,LDHA block
CCOC(=O)Cc1csc(NC(=O)c2cnc3sc(C)cn3c2=O)n1,8.6%,-18.6%,12.5%,11.2µM*,-6.8
CCOc1ccccc1C(=O)Nc1ccc(OCC)c2ncccc12,·,·,·,·,-16.0
COC(=O)Cc1c(O)ccn(CCc2c[nH]c3ccccc23)c1=O,5.0%,-10.4%,1.2%,-2.4%,-9.4
CC(C)NC(=O)c1ccc2c(Cl)c3c(nc2c1)CCCC3,·,·,·,·,3.6
Cc1[nH]n(-c2cccc(Cl)c2)c(=O)c1C=NC12CN3CN(CN(C3)C1)C2,0.5%[11.4 µM],-3.2%,1.4%,1.7%,-2.6
COc1ccc(-c2cc(=O)c3cc(OC(=O)C(C)(C)C)ccc3o2)cc1,·,·,·,·,-32.3*
O=C1c2ccccc2C(=O)N1CCc1c[nH]c2ccccc12,2.6%[56.9 µM],-45.8%,19.1%,2.24µM*,-8.9
CCCC(=O)c1ccc(N2CCCCC2)c(F)c1,1.3%[11.4 µM],-16.1%,-1.2%,?,-2.5
CC(C(=O)Nc1ccc2c(c1)OCO2)N(C)CC(=O)Nc1ccccc1Cl (configuration not stated),27.9%,-28.0%,-0.6%,10.4%,-3.2
Cc1ccc(-n2c(C)nnc2SCC(=O)Nc2c(C#N)c(C)c(C)n2Cc2ccccc2)cc1,·,·,·,·,3.3
O=C(/C(=C/c1ccsc1)C(=O)C(F)(F)F)c1ccccc1,·,·,·,·,7.8
N#Cc1ccc(OCCOC(=O)c2cccc(Cl)c2)cc1,·,·,·,·,-1.0
O=C(N/N=C/c1cccs1)c1[nH]ncc1Br,12.1%,-22.4%,?,3.16µM*,-1.0
CCCC1CCC(c2ccc(OCC)cc2)=CC1=O (configuration not stated),-17.0%,-36.1%,·,8.91µM*,-2.4
CCOC(=O)C1CCN(S(=O)(=O)c2ccc3[nH]c(=O)oc3c2)CC1,2.2%,-0.9%,-0.2%,7.3%,-5.8
Cc1ccc(C(=O)NCCC(c2ccccc2)c2ccccc2)cn1,·,·,·,·,-0.6
O=C(Nc1ccon1)c1cc2c(s1)CCCCCC2,6.5%,-64.3%[57.5 µM],?,10µM*,-3.3
Cc1ccc(SCc2ccc(C(=O)N3CCCC3)cc2)cc1,6.6%,-36.0%,7.0%,11.2µM*,-8.0
COC(=O)c1c(NC(=O)Cc2cccs2)sc(C(=O)NC2CCCCC2)c1C,-10.0%,i,·,3.16µM*,-0.4
Cc1ccc(S(=O)(=O)NCC(=O)N2CCc3ccccc3C2)cc1,-6.7%,-23.4%,?,-29.5%,-4.5
N/C(=N\OC(=O)c1ccc(Br)cc1)c1ccccc1,2.9%,-19.7%[57.5 µM],?,52.7%,-8.6
CC(=O)Oc1ccc2cc(-c3ccccc3)c(=O)oc2c1,-11.0%,-52.8%,?,?,-30.8*!
COc1cccc(NC(=O)CN(CCc2ccccc2)S(=O)(=O)c2ccc(Cl)cc2)c1,0.6%,i,·,·,-59.0*
Clc1ccc(-c2noc(CN3CCCC3)n2)cc1,-1.0%[11.4 µM],-9.1%,?,12.6µM*,-6.7
Cc1cc(C(=O)NC(C)c2cccc(Cl)c2)c2cnn(C(C)C)c2n1 (configuration not stated),·,·,·,·,-1.3
SMILES,RGS4 inh,PTHR1 ag,p53 reactivation,BRCA1 expr up,LDHA block
O=C(N/N=C/C1CC=CCC1)c1ccc(Cl)cc1O (configuration not stated),-2.2%,i,31.6µM*,21.5%,0.7
COc1ccccc1/C=N/Nc1nccnc1Cl,9.9%,i,?,11.2µM*,-5.5
O=C(NNC(=O)c1ccccc1F)c1cccs1,-5.0%,-11.9%,24.4%,5.62µM*,4.3
N/C(=N\OC(=O)c1ccco1)c1ccc(Br)cc1,-20.0%[11.4 µM],-8.0%[57.5 µM],?,2.51µM*,-2.6
CCCCCCCn1ccc(O)c(CC(=O)OC)c1=O,31.2%,50.1µM*,0.0%,0.0%,-4.8
Cc1ccc(/C=C/c2nnc(-c3cccs3)o2)cc1,7.7%,-73.3%[57.5 µM],19.2%,?,0.5
